Experimental data: PubChem BioAssay AID1159580 (chemical genetic matrix, 2015)
Where “and” joins values, the source holds several entries; their conditions need not be identical. Identical values can stand only once. The whole screen tested about 5,500 compounds, of which about 2,000 (36%) were called active. Inconclusive results (about 18%) are left out. Rule as the data show it: active = normalized growth mostly below about 0.91 (no sharp cut-off); inconclusive = no clear call, values can overlap the other calls; inactive = mostly above about 0.92. Some of the results follow.

Assay: chemical genetic growth profiling, strain panel (AID 1159580);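 also: tested at 20 µM; growth read once vehicle control cultures reached saturation at 30 °C; 1 = growth at the plate median or of vehicle wells; lower values mean less growth of the strain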
Details: S. cerevisiae deletion strains, growth OD

Measured: normalized growth

COc1ccc([C@@H](C)C(=O)c2ccc(O)cc2O)cc1
active: locus YDR137W, strain rgp1, hits give low values 0.797 | locus YGL086W, strain mad1, hits give low values 0.921 | locus YKR001C, strain vps1, hits give low values 0.798 | locus YLR039C, strain RIC1, hits give low values 1.57 [resistant] | locus YLR262C, strain YPT6 (second series), hits give low values 0.788 | locus YLR330W, strain CHS5, hits give low values 0.888 | locus YLR418C, strain cdc73, hits give low values 0.796 | locus YNL307C, strain MCK1, hits give low values 0.761 | locus YOL147C, strain pex11, hits give low values 0.931 | locus YOR184W, strain ser1, hits give low values 0.866 | locus YOR270C, strain vph1, hits give low values 0.737 | locus YPR163C, strain tif3, hits give low values 0.86
inactive: locus YAL021C, strain ccr4, hits give low values 0.987 | locus YAL026C, strain drs2, hits give low values 0.969 | locus YAL030W, strain snc1, hits give low values 0.983 | locus YBL061C, strain skt5, hits give low values 0.976 | locus YBR009C, strain hhf1, hits give low values 0.962 | locus YBR021W, strain FUR4, hits give low values 0.996 | locus YBR023C, strain chs3, hits give low values 0.974 | locus YBR171W, strain sec66, hits give low values 0.95 | locus YBR229C, strain ROT2, hits give low values 0.982 | locus YBR231C, strain swc5, hits give low values 0.983 | locus YBR279W, strain paf1, hits give low values 0.978 | locus YCL011C, strain gbp2, hits give low values 0.987 | locus YCL016C, strain dcc1, hits give low values 0.985 | locus YCL029C, strain bik1, hits give low values 0.96 | locus YCL061C, strain MRC1, hits give low values 0.994 | locus YCL069W, strain vba3, hits give low values 0.955 | locus YCR088W, strain abp1, hits give low values 0.967 | locus YDL005C, strain med2, hits give low values 0.969 | locus YDL035C, strain GPR1, hits give low values 0.98 | locus YDL040C, strain nat1, hits give low values 0.97 | locus YDL074C, strain BRE1, hits give low values 0.927 | locus YDL101C, strain DUN1, hits give low values 0.955 | locus YDL185W, strain tfp1, hits give low values 0.959 | locus YDL192W, strain arf1, hits give low values 0.931 | locus YDR001C, strain nth1, hits give low values 0.979 | locus YDR069C, strain doa4, hits give low values 0.965 | locus YDR101C, strain arx1, hits give low values 0.961 | locus YDR159W, strain sac3, hits give low values 0.969 | locus YDR162C, strain NBP2, hits give low values 0.937 | locus YDR195W, strain ref2 1.11 | locus YDR297W, strain sur2, hits give low values 0.994 | locus YDR318W, strain mcm21, hits give low values 0.93 | locus YDR334W, strain swr1, hits give low values 0.957 | locus YDR335W, strain msn5, hits give low values 0.968 | locus YDR388W, hits give low values 0.969 | locus YDR392W, strain spt3, hits give low values 0.749 | locus YDR502C, strain sam2, hits give low values 0.931 | locus YEL003W, strain gim4, hits give low values 0.962 | locus YEL037C, strain rad23, hits give low values 0.966 | locus YEL061C, strain CIN8 (second series), hits give low values 0.957 | locus YER015W, strain faa2, hits give low values 0.986 | locus YER016W, strain bim1, hits give low values 0.973 | locus YER110C, hits give low values 0.969 | locus YER111C, strain swi4, hits give low values 0.965 | locus YER155C, strain BEM2 (second series), hits give low values 0.952 | locus YER155C, strain BEM2, hits give low values 0.971 | locus YER167W, strain BCK2, hits give low values 0.973 | locus YFR010W, strain ubp6, hits give low values 0.979 | locus YGL078C, strain dbp3, hits give low values 0.981 | locus YGL167C, strain pmr1, hits give low values 0.96 | locus YGL173C, strain kem1, hits give low values 0.959 | locus YGL227W, strain vid30, hits give low values 0.983 | locus YGL240W, strain doc1, hits give low values 0.991 | locus YGL248W, strain PDE1, hits give low values 0.939 | locus YGL253W, strain hxk2, hits give low values 0.976 | locus YGR135W, strain pre9, hits give low values 0.948 | locus YGR252W, strain gcn5, hits give low values 0.92 | locus YHR013C, strain ard1, hits give low values 0.944 | locus YHR027C, strain rpn1, hits give low values 0.964 | locus YHR030C, strain SLT2, hits give low values 0.991 and 0.996 | locus YHR079C, strain IRE1 (second series), hits give low values 0.971 | locus YHR079C, strain IRE1, hits give low values 0.978 | locus YHR094C, strain hxt1, hits give low values 0.977 | locus YHR129C, strain ARP1, hits give low values 0.959 | locus YHR142W, strain chs7, hits give low values 0.929 | locus YHR200W, strain rpn10, hits give low values 0.982 | locus YIL066C, strain RNR3, hits give low values 0.961 | locus YIL073C, strain SPO22, hits give low values 0.955 | locus YIL125W, strain kgd1, hits give low values 0.98 | locus YIR030C, strain dcg1, hits give low values 0.973 | locus YJL092W, strain hpr5, hits give low values 0.978 | locus YJL095W, strain BCK1 (second series), hits give low values 0.987 | locus YJL095W, strain BCK1, hits give low values 0.864 and 0.977 | locus YJL115W, strain asf1, hits give low values 0.98 | locus YJL129C, strain trk1, hits give low values 0.878 | locus YJL134W, strain LCB3, hits give low values 0.989 | locus YJL154C, strain vps35, hits give low values 0.955 | locus YJL164C, strain tpk1, hits give low values 0.965 | locus YJL166W, strain qcr8, hits give low values 0.965 | locus YJL168C, strain set2, hits give low values 0.97 | locus YJL187C, strain SWE1 (second series), hits give low values 0.953 | locus YJL187C, strain SWE1, hits give low values 0.97 | locus YJR043C, strain POL32, hits give low values 1.03 | locus YJR066W, strain TOR1, hits give low values 0.873 | locus YKL009W, strain mrt4, hits give low values 0.963 | locus YKL068W, hits give low values 0.974 | locus YKL085W, strain MDH1 (second series), hits give low values 0.97 | locus YKL085W, strain MDH1, hits give low values 0.97 | locus YKL160W, strain elf1, hits give low values 0.975 | locus YKR026C, strain gcn3, hits give low values 0.97 | locus YKR091W, strain srl3, hits give low values 0.981 | locus YLL001W, strain dnm1, hits give low values 0.966 | locus YLL026W, hits give low values 0.988 | locus YLL041C, strain sdh2, hits give low values 0.953 | locus YLR027C, strain aat2, hits give low values 0.991 | locus YLR058C, strain SHM2, hits give low values 0.977 | locus YLR102C, strain apc9, hits give low values 0.969 | locus YLR113W, strain HOG1, hits give low values 1.01 | locus YLR221C, strain rsa3, hits give low values 0.971 | locus YLR258W, strain gsy2, hits give low values 0.954 | locus YLR262C, strain YPT6, hits give low values 0.738 | locus YLR268W, strain sec22, hits give low values 0.968 | locus YLR320W, strain mms22, hits give low values 0.895 | locus YLR342W, strain FKS1, hits give low values 0.96 | locus YLR357W, strain rsc2, hits give low values 1.03 | locus YLR370C, strain arc18, hits give low values 0.974 | locus YLR371W, strain rom2, hits give low values 0.921 | locus YLR384C, strain iki3, hits give low values 0.982 | locus YML016C, strain PPZ1, hits give low values 0.981 | locus YML032C, strain rad52, hits give low values 0.919 | locus YML120C, strain ndi1, hits give low values 0.976 | locus YML124C, strain tub3, hits give low values 0.968 | locus YMR058W, strain fet3, hits give low values 0.979 | locus YMR078C, strain ctf18, hits give low values 0.955 | locus YMR125W, strain sto1, hits give low values 0.961 | locus YMR129W, hits give low values 0.983 | locus YMR205C, strain PFK2, hits give low values 0.914 | locus YMR223W, strain ubp8, hits give low values 0.944 | locus YMR231W, strain pep5, hits give low values 0.972 | locus YMR307W, strain GAS1, hits give low values 0.692 | locus YNL067W, strain RPL9B, hits give low values 0.967 | locus YNL071W, strain lat1, hits give low values 0.948 | locus YNL153C, strain GIM3, hits give low values 0.953 | locus YNL183C, strain NPR1, hits give low values 0.915 | locus YNL209W, strain ssb2, hits give low values 0.975 | locus YNL233W, strain BNI4, hits give low values 0.934 | locus YNL248C, strain rpa49, hits give low values 0.976 | locus YNL250W, strain rad50, hits give low values 1.01 | locus YNL271C, strain bni1, hits give low values 0.975 | locus YNL298W, strain CLA4, hits give low values 0.945 | locus YNL322C, strain KRE1 (second series), hits give low values 0.986 | locus YNR049C, strain mso1, hits give low values 0.963 | locus YNR052C, strain pop2, hits give low values 0.943 | locus YOL012C, strain htz1 1.31 | locus YOR001W, strain rrp6, hits give low values 0.953 | locus YOR061W, strain CKA2, hits give low values 0.999 | locus YOR069W, strain VPS5, hits give low values 0.974 | locus YOR070C, strain gyp1, hits give low values 0.987 | locus YOR080W, strain dia2, hits give low values 0.975 | locus YOR083W, strain WHI5, hits give low values 0.973 | locus YOR106W, strain vam3, hits give low values 0.97 | locus YOR136W, strain idh2, hits give low values 0.967 | locus YOR144C, strain elg1, hits give low values 0.961 | locus YOR231W, strain MKK1, hits give low values 0.953 | locus YOR265W, strain rbl2, hits give low values 0.969 | locus YOR290C, strain snf2, hits give low values 0.982 | locus YOR316C, strain cot1, hits give low values 0.979 | locus YPL051W, strain arl3, hits give low values 0.975 | locus YPL078C, strain atp4, hits give low values 0.958 | locus YPL106C, strain sse1, hits give low values 1.02 | locus YPL240C, strain hsp82, hits give low values 0.965 | locus YPL241C, strain CIN2, hits give low values 0.971 | locus YPL256C, strain CLN2, hits give low values 0.969 | locus YPR119W, strain clb2, hits give low values 0.966 | locus YPR141C, strain kar3, hits give low values 0.98 | locus YPR167C, strain met16, hits give low values 0.965 | strain wtn01, hits give low values 0.94
